Experimental data published in the supplement of paper PMC11417369.
± gives the standard deviation of the averaged measurements. The full ranking holds about 25,000 sequences; the median of “ln(normalized median fluorescence intensity)” is about 7.9, and the highest 2% start at about 11. The list comes from a sample in which the highest values are over-represented; it also holds similar and randomly drawn sequences.

test system: PfAP2-I AP2 domain 3 (GST-tagged); assay: gcPBM binding intensity (ln(normalized median fluorescence intensity)); higher = stronger DNA binding
Procedure, shortened: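 Using an Agilent 4 × 180k array, primer-extended double-stranded 36-bp intergenic genomic probes and negative controls were exposed for 1 h to GST-fused P. falciparum DNA-binding domains expressed in E. coli. Binding was carried out in 1× PBS with 1% milk, 0.2 mg/ml BSA, 0.5% salmon testes DNA and 0.03% Triton X-100, and protein was detected with Alexa488 anti-GST antibody and a 488 nm scan. Binding intensity is the highest Masliner-normalised natural-log median intensity across replicate spots of either probe orientation.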

Sequence | gcPBM binding intensity (ln)
TATTAATTATATTTATGTACATAATCATATTATTAT [XGTACX_site7938] | 7.66 ± 0.39
TATCAATATTAAAAAGTGCAAAATAAAATATAAAAT [GTGCAC_site9486] | 10.7 ± 0.23
AAAAGCACCGTTCGTTGTACACTGAAACACTTTTGT [XGTACX_site199] | 8.2 ± 0.76
ATATATATATAGTGCACACTTAAGAATATAAAGAGG [CACACA_site1151] | 11.5 ± 0.3
ATGTATGCAAAAATGGTGCATATTAAATGTATAACA [GTGCAC_site9722] | 10.8 ± 0.49
ATATTGTTATATGTTTGTACATATTTTTTATATTTT [XGTACX_site6834] | 7.7 ± 0.64
CTTTATAAAATAAGAGTGCGTTATATTGAATTGTAT [GTGCAC_site9390] | 10.9 ± 0.6
TATATAATAATTTAGAGTACTGATAAAATATTCCAT [XGTACX_site6200] | 7.55 ± 0.47
GGAAATAATATTATTACACACCAAAATGTATAAAAA [CACACA_site4036] | 8.36 ± 0.85
AATATTCAATATAAAGTGCATTATTGTGCCCCTAAT | 11.3 ± 0.64
ATATATTAAAAGGATTAGGAAAAAATATGATTTATC [TGCATGCA_negctrl_site405] | 7.55 ± 0.78
CATATAATTTTATGGGTGCATTTTTTTGTAAGACCA | 10.1 ± 0.58
AAATTAAAGATAAAAGTGCAAAATTATAAATTTATT | 9.64 ± 0.071
AGGAGGATGCATATGGCACACATTATGAAACTGTCG [CACACA_site299] | 9.11 ± 1
TATAATATAATATATGCACACAAATATGTATATATG [CACACA_site8664] | 8.86 ± 0.085
GGAAAATTATCAATAGCATGCAAAATGTGAATATTA [TGCATGCA_site901] | 7.61 ± 0.7
ATATTATATCTAATCGTGCACAACTGTACATTTGTC | 10.5 ± 0.12
AGTAGCAAATATTAAGTGCATATTATATAATGTGTA [GTGCAC_site9546] | 9.04 ± 0.16
AACGGGTAATGCACAAAAAAAAAAAAATAAAATAAA [TGCATGCA_negctrl_site474] | 11.4 ± 1
AAAAAAAAAAAACACACACACACACCGATACATACA [CACACA_site8849] | 7.92 ± 0.45
AAATAAAAAGGGTGCACACAAAAATATATATATATA [CACACA_site1728] | 11 ± 0.84
TAAAGGAAATAAAAAACATGCAAATATGAAATATAT [TGCATGCA_site745] | 7.61 ± 1.1
TATGAAGTACACAATACACACTAATTATATATAAAT [CACACA_site5444] | 7.88 ± 0.28
GATACATAGAAACACACACACATACATATATACATA [CACACA_site3438] | 8.01 ± 0.4

Sequence | gcPBM binding intensity (ln)
TATGTTTACATATACGTGCACATGAATGTATACATT [GTGCAC_site9894] | 10.7 ± 0.29
TACTTCATATAATTAGCACACAATAATTTCTCATTT [CACACA_site2872] | 8.31 ± 0.45
AAATAATATTGAAAAGTGCATATTTTTGTTGATATA | 9.15 ± 0.21
TATAATTTTTTTTGGGTGCTTGGGTAAATTTTATTA | 8.34 ± 0.42
TATAATATATTCATGTGTACATATATTTCGAACATA [XGTACX_site1754] | 8.01 ± 0.2
TTCATATTATAGTGCACACAAAAATATATATATGGT [CACACA_site2855] | 11.3 ± 0.43
TATAAATTTATACCAGTGCATTTTGAAATATATATA | 9.47 ± 0.057
TATATACATATATGCACACAAAAAAATATATATTTT [CACACA_site1729] | 8.99 ± 0.11
TGTGTAATATTCTGTTGTACATAACTCATAAATAAA [XGTACX_site5308] | 7.95 ± 0.31
TTTTTTAAATTGGTAGTGCAATATGATTGAACAAAA [GTGCAC_site9715] | 10.9 ± 0.79
TACATATTGATATATACACACAAAAAAATAAATTCT [CACACA_site6198] | 7.61 ± 0.54
AGAATAATAAAATGGGTGCAATAGTTTTTTTTTTTT [GTGCAC_site9823] | 11.2 ± 0.44
ATTATGCACCAACACACACACACACTCCTAAAAAAT [CACACA_site8822] | 11.4 ± 0.95
AGTAATAGTTTGTGCACACTCAAGTATATCATAGAT [CACACA_site6082] | 11 ± 0.23
ATATAATTAAAAACATGTACATATATATATATATAT [XGTACX_site2882] | 9.27 ± 0.2
AAAAAGAATATAAGTAGTACAGTGCATATAATAATT [XGTACX_site617] | 10.3 ± 0.37
AATGACATTCTTACACGTACAAAATAAAAAATAAAA [XGTACX_site6932] | 7.89 ± 0.59
AATGAGAATTTTATTACACACTTTAATATATTTTCA [CACACA_site784] | 7.7 ± 0.53
TTTTTTTTTTTTGGTGCATGCACATTTTGTTTTTTT [TGCATGCA_site570] | 9.85 ± 0.014
GCTGAAAGGATAAAGGTGCATATTTTTTAAAAAATT [GTGCAC_site9487] | 10.4 ± 0.28
CTTTTTAAATTAAAATGTACAGAAAAATATTATTAT [XGTACX_site8760] | 7.72 ± 0.69
ACAAAACGAACATACGCATGTGTGTACATTAATATA [TGCATGCA_site922] | 8.14 ± 0.099
ATATAAAATACATGGGTGCAATATATTAAACAAATA [GTGCAC_site9421] | 11.2 ± 0.48
